Out of some 420,000 compounds screened, about 64,000 (15%) were called active. Another 27% or so got no clear call; they are omitted. The call rests on the fitted dose curve; in most records, active means well fitted inhibition curve with a large enough effect; inconclusive means small, poorly fitted or top-dose-only effect; inactive means flat fitted curve, though single readings scatter. A selection follows.
Assay: qHTS for Inhibitors of human tyrosyl-DNA phosphodiesterase 1 (TDP1): qHTS in cells in absence of CPT; further: nearly all actives have a fitted effect of over 55% in size
Details: DT40 Tdp1-/- hTDP1 cells, no CPT, ATP luminescence, 48 h; activity change, negative = growth inhibition: at 46.2 µM (top of the series)
Summary of the method: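 Growth kinetics read by CellTiter-Glo luminescence after ≥48 hr at 37 °C. Cells: DT40 Tdp1-/- stably carrying human TDP1, 400 per well, compound exposure in the absence of CPT (DMSO vehicle).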
On the % scale 0 is the no-effect control and ±100 the full control effect; potency means the concentration at half of the fitted maximal effect.

SMILES	activity change, negative = growth inhibition	Potency
COCC1CCCN(Cc2ccc3c(c2)CN(C(=O)c2ccnn2C)CCO3)C1 (centres undefined)	-5.47% (inactive)	
O=C(CN1C(=O)COc2ccc(Cl)cc21)N1CCOCC1	7.52% (inactive)	
COc1cc2c(cc1OC)/C(=C/C(=O)c1ccc(NC(C)=O)cc1)NCC2	-28.9% (inactive)	
CCOC(=O)c1c(C)[nH]c2c1-c1ccccc1C(=O)C2=O		0.651 µM (active)
COCCNc1ncnc2c1nc1n2CCCC1	0.903% (inactive)	
Cc1c(NC(=O)CCCOc2ccccc2)cccc1[N+](=O)[O-]	-19.6% (inactive)	
CC(C)c1nc(CNC(=O)CC2C(=O)NCCN2Cc2ccoc2)cs1 (centres undefined)	-1.5% (inactive)	
COc1cccc(C(=O)NC(=O)Nc2nc(C)cc(C(F)(F)F)n2)c1	2.08% (inactive)	
O=C(NC1CCCC1)C1c2ccccc2OCC(=O)N1CC(F)(F)F (centres undefined)	-22.1% (inactive)	
CCOC(=O)c1c(-c2ccccc2)oc2ccc(OCC(=O)NN)cc12	1.78% (inactive)	
CCc1nccn1S(=O)(=O)c1cc(Br)ccc1Br	-5.02% (inactive)	
O=C(C1CCCN(S(=O)(=O)c2ccccc2)C1)N1CCN(c2ccc(F)cc2)CC1 (centres undefined)		11.6 µM (active)
O=C(c1ccc(CSc2ccccc2)cc1)N1CCCCCC1	-26.1% (inactive)	
CSc1ccc(S(=O)(=O)NCc2ccc(Cl)cc2)cc1	-14.2% (inactive)	
COc1ccc(C(=O)NC2CC2)cc1OC1CCN(Cc2cnn(C)c2)CC1	4.43% (inactive)	
CCC(=O)NCCc1nc2ccccc2n1CC	-1.27% (inactive)	
c1ccc2nc(C3=NCCN3)cnc2c1	-5.64% (inactive)	
CO[C@H]1[C@@H](O)[C@H](N)[C@@H](O[C@H]2O[C@H]([C@H](C)N)CC[C@H]2N)[C@H](O)[C@@H]1N(C)C(=O)CN	-9.26% (inactive)	
CC(=O)N1c2ccccc2CC1C(=O)N1CCN(c2ccc(F)cc2)CC1 (centres undefined)	-10.2% (inactive)	
O=C(NCCOc1ccccc1)c1ccccc1F	6.64% (inactive)	
Fc1ccc(Nc2nc(SCc3ccccc3Cl)nc3ccccc23)cc1		16.4 µM (active)
CNC(=O)C1CC(=O)N(c2ccc(OCC(=O)Nc3ccccc3C)cc2)C1 (centres undefined)	13.1% (inactive)	
CCOc1ccc(/C(O)=C2\C(=O)C(=O)N(c3ccc(OC)cc3)C2c2ccccc2[N+](=O)[O-])cc1 (centres undefined)	-24% (inactive)	
Cc1ccc(CC2S/C(=C(/C#N)C(=O)N3CCOCC3)N(c3ccccc3)C2=O)cc1 (centres undefined)	-17.2% (inactive)	
CC1CCCN(CC(O)COc2ccc3c(c2)OCO3)C1 (centres undefined)	-0.973% (inactive)	
O=C(Nc1ccccc1C(=O)N1CCOCC1)C1CCC(=O)N1C1CCCC1 (centres undefined)	5.03% (inactive)	

SMILES	activity change, negative = growth inhibition	Potency
Cc1cc(C)cc(OCC(=O)O/N=C(\N)Cc2ccc([N+](=O)[O-])cc2)c1	0.454% (inactive)	
Cc1cc(S(=O)(=O)Nc2ccc(C(=O)NCC(c3ccco3)N3CCCC3)cc2)ccc1F (centres undefined)	-1.96% (inactive)	
CNc1nc(-c2ccccc2OC)nc2ccccc12		7.31 µM (active)
Cc1cc(-c2cccs2)nc(-n2cccc2)n1	-17.5% (inactive)	
CCOC(=O)CN1C(C(=O)c2ccccc2)=C(OC(=O)C(C)(C)C)c2ccccc2S1(=O)=O		14.6 µM (active)
O=c1c2ccccc2nc2n1C1(CCCCC1)Cc1ccccc1-2		16.4 µM (active)
COc1ccc(CN2CC(C(=O)NC3CCCCC3)CC2=O)cc1 (centres undefined)	14.2% (inactive)	
COc1cc(NS(=O)(=O)c2ccccc2)ccc1-n1nc(C)cc1C	-20% (inactive)	
O=C(c1ccc(OC2CCN(Cc3ccccn3)CC2)cc1)N1CCCCCC1	-20% (inactive)	
O=C(CN1CCN(C2CCCCC2)CC1)Nc1ccccc1N1CCCCC1		22.4 µM (active)
CC(Oc1ccc(F)cc1)C(=O)Nc1cc(S(=O)(=O)N2CCOCC2)ccc1N1CCN(C)CC1 (centres undefined)	-1.55% (inactive)	
CN1CCN(Cc2c(C(=O)N3CCc4ccccc4C3)nc3ccc(Cl)cn23)CC1	12.3% (inactive)	
OCC(O)CN(c1ccccc1)c1ccccc1 (centres undefined)	-27.7% (inactive)	
Cc1ccccc1-n1nc(SCC(=O)O)sc1=S	-3.4% (inactive)	
O=C(CCn1c(=O)oc2ccccc21)Nc1ccon1	-1.36% (inactive)	
Cc1ccc(/C=N/NC(=O)C2=NNC(c3ccccc3)(c3ccccc3)C2)c(O)c1		4.11 µM (active)
CN1C[C@@H](CO)O[C@@H](n2cnc3c(N4CCN(CCO)CC4)ncnc32)C1	-5.1% (inactive)	
CC1(Oc2ccccc2-c2ccno2)CCN(Cc2ccc(-c3ccccc3)o2)C1 (centres undefined)		23.1 µM (active)
O=C(Nc1cccc(C(=O)O)c1)/C(=C\c1ccccc1)NC(=O)c1ccc(Br)o1	-20.8% (inactive)	
CC(=O)Nc1ccc(Oc2ccc3c(c2)C(=O)NC3=O)cc1	6.04% (inactive)	
COC(=O)CCCC1=CC2=CC(=O)C(C)(OC(=O)c3cccs3)C(=O)C2=CN1c1cccc(C#N)c1 (centres undefined)	-14% (inactive)	
NS(=O)(=O)c1ccc2nc(NC(=O)COc3ccccc3)sc2c1	-0.0254% (inactive)	
CCC/C(O)=C1\C(=O)CC(C)(C)CC1=Nc1ccccc1OC		14.6 µM (active)
N#CCSc1ccccc1NC(=O)CN1C(=O)NC(CCc2ccccc2)C1=O (centres undefined)	-11.9% (inactive)	
OC(c1ccccc1)c1nccn1Cc1ccccc1 (centres undefined)	2.98% (inactive)	
COc1ccc(S(=O)(=O)N(CC(=O)NCc2ccco2)c2ccc(F)cc2)cc1	-16% (inactive)	

SMILES	activity change, negative = growth inhibition	Potency
Brc1cccc(-c2nnn3c2nc(NC2CCCCC2)c2ccccc23)c1	-26.7% (inactive)	
CC(C)(C)c1ccc(NC(=O)NCc2ccco2)cc1		14.6 µM (active)
COc1cc(Cl)c(C)cc1NC(=O)[C@@H]1CCCN1C(=O)c1cccs1	-3.66% (inactive)	
CC(Oc1ccc(Cl)cc1)c1ccnn1S(C)(=O)=O (centres undefined)	-19.6% (inactive)	
CCc1ccccc1NS(=O)(=O)c1ccc2nc(-c3ccccc3)[nH]c2c1		9.2 µM (active)
C=CCO/N=C(\C)c1c(O)c(C)c(-c2ccccc2)n(-c2ccccc2)c1=O	4.5% (inactive)	
O=C(NCc1ccccc1Cl)C1CCC(CNc2c(N3CCCCC3)c(=O)c2=O)CC1 (centres undefined)	-1.64% (inactive)	
CCn1c(SCC(=O)Nc2cc(C)ccc2C)nnc1-c1cnccn1	-12% (inactive)	
CCC(C)c1ccc(O)c(/C=N/O)c1 (centres undefined)	16.9% (inactive)	
Cc1cccn2c(CN(C)C3CCCc4ccccc43)c(C(=O)N3CCOCC3)nc12 (centres undefined)		18.4 µM (active)
O=C(c1ccc(Cl)cc1)N1N=C(c2ccccn2)CC1(O)C(F)(F)F (centres undefined)		14.6 µM (active)
Cc1cc(O)ccc1NC1=CC(=O)CC(C)(C)C1	-10.4% (inactive)	
O=C(CSc1ccc([N+](=O)[O-])cn1)Nc1ccc(N2CCOCC2)c(Cl)c1	-0.829% (inactive)	
Cc1ccc(S(=O)(=O)N(C)C)cc1NC(=O)C1Cc2ccccc2CN1C(=O)c1ccco1 (centres undefined)	-0.334% (inactive)	
CN(CC(=O)Nc1ccccc1C(F)(F)F)C(=O)Cc1ccccc1F	-4.86% (inactive)	
N#C/C(=C1/CCCN1)c1ccccn1	4.88% (inactive)	
O=S1(=O)CC/C(=N\Nc2ccc(F)cc2)c2ccsc21	-24.8% (inactive)	
Cc1ccc(F)cc1S(=O)(=O)Nc1cccc(C(=O)N2CCCC(C(N)=O)C2)c1 (centres undefined)	18.7% (inactive)	
O=C(Cc1c(F)cccc1Cl)N1CCN(C(=O)c2ccco2)CC1	-11.5% (inactive)	
CCN(CC)CCC(c1ccc2c(c1)OCO2)c1c(OC)cc(OC)c2c(-c3ccccc3)cc(=O)oc12 (centres undefined)		20.6 µM (active)
COc1ccc(S(=O)(=O)NCC(=O)NCc2cc(=O)n(C)c(=O)n2C)cc1F	6.72% (inactive)	
COc1ccc(Br)cc1/C=N/NC(=O)c1cccc(S(=O)(=O)N2CCOCC2)c1	-49.8% (inactive)	
CCC(C)n1[nH]c(=O)cc1N (centres undefined)	-7.43% (inactive)	
O=C(NCCCc1ccccc1)c1cc(COc2c(F)cccc2F)on1	-0.395% (inactive)	
CCCNC(=O)c1cc(C2CCCCN2S(=O)(=O)c2ccc(C#N)cc2)on1 (centres undefined)	-5.54% (inactive)	
CC1CCCC(C)N1/N=C/c1ccccc1OC(F)F (centres undefined)	-23.5% (inactive)	

SMILES	activity change, negative = growth inhibition	Potency
Cc1ccc(CNC(=O)c2ccc3c(c2)S(=O)(=O)c2ccccc2C3=O)cc1	6.05% (inactive)	
CCOC(=O)C1=C(C)NC(SC)=NC1c1ccccc1 (centres undefined)	-25.7% (inactive)	
CCOC(=O)c1ccc(NC(=O)CNC(=O)c2ccco2)cc1	-8.77% (inactive)	
C/C=C/c1ccc(OCC(=O)OCC(=O)Nc2c(C)nn(-c3ccccc3)c2C)c(OC)c1	-2.94% (inactive)	
O=C(COC(=O)c1ccccc1)Nc1cccc(S(=O)(=O)N2CCOCC2)c1	-17.9% (inactive)	
O=C(CCc1ccc(S(=O)(=O)NC2CCCCC2)cc1)NCc1ccccc1	-22.2% (inactive)	
Cn1c(=O)c2c(ncn2CCc2ccccc2)n(C)c1=O	7.06% (inactive)	
COc1ccccc1C(=O)NCc1nnc(SC(C)C(=O)Nc2nccs2)n1C (centres undefined)	21.3% (inactive)	
O=C(NCc1ccccc1Cl)C1CCN(S(=O)(=O)N2CCOCC2)CC1	-4.3% (inactive)	
O=[N+]([O-])c1cccc(S(=O)(=O)N2CCCCCC2)c1	-29.9% (inactive)	
O=C(Nc1ccc(Cl)cc1)C1c2cccc[n+]2CC(=O)N1Cc1ccc2c(c1)OCO2 (centres undefined)		1.03 µM (active)
CC(C)N(C)C(=O)CCc1nnc(CCc2c[nH]c3ccccc23)o1	-6.57% (inactive)	
C=CCOc1ccccc1CNn1c(C)n[nH]c1=S	-17.6% (inactive)	
Cn1nccc1C(=O)NC1CCCc2c1cnn2-c1ccccc1F (centres undefined)		2.06 µM (active)
CSCCC1NC2(C(=O)Nc3ccc(Cl)cc32)[C@@H]2C(=O)N(C3CCCC3)C(=O)[C@H]12 (some centres undefined)		20.6 µM (active)
CN(c1ccccc1)S(=O)(=O)c1ccc(C(=O)NCc2cccnc2)cc1	-40.5% (inactive)	
COC(=O)C(NS(=O)(=O)c1ccc(F)cc1)c1ccccc1 (centres undefined)	-17.5% (inactive)	
O=C(Nc1ccc2c(c1)C(=O)OC2)Nc1cccc2ccccc12	-3.83% (inactive)	
O=c1onc(-c2cccs2)n1Cc1ccccc1	5.15% (inactive)	
O=C(c1ccccc1F)N1CCN(S(=O)(=O)c2ccc(Br)cc2)CC1	-0.0728% (inactive)	
CC1(C)NC(=O)N(CC(=O)Nc2cc(C(F)(F)F)cc(C(F)(F)F)c2)C1=O	0.431% (inactive)	
O=C(C1=C[C@H](c2coc3ccccc3c2=O)C[C@H](OCc2ccc(CO)cc2)O1)N1CCOCC1	-14.3% (inactive)	
CN1CCN(C(=O)CCc2nc(-c3ccc(Cl)cc3)no2)CC1	-11.7% (inactive)	
COc1ccccc1C1C2=C(COC2=O)Nc2cc3c(cc21)OCO3 (centres undefined)	8.9% (inactive)	
COc1ccccc1NS(=O)(=O)c1ccc(C(=O)N2CCN(c3ccccc3O)CC2)cc1		16.4 µM (active)
O=C(COC(=O)CCC(=O)c1cccs1)NCc1ccco1	-17.4% (inactive)	

— PubChem BioAssay AID686978 (National Center for Advancing Translational Sciences (NCATS), 2013)
